In PubChem BioAssay (Tox21):
Results filed as inconclusive are left out. Activity calls are given as the source filed them. Calls follow the shape of the full dose curve.

Experiment: p53 small molecule agonists, cell-based qHTS assay with human liver microsomes (AID 1963577);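 also: p53 response element beta-lactamase reporter cells with liver microsomes plus NADPH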
Details: HCT-116 p53RE-bla with human liver microsomes, ratio, 16 h; series mostly up to 66 µM; activation: at the top concentration
Text: National Center for Advancing Translational Sciences [NCATS]
Division of Preclinical Innovation [DPI]
U.S. Environmental Protection Agency [EPA]
National Institutes of Environmental Health Sciences [NIEHS]
National Toxicology Program [NTP]
U.S. Food and Drug Administration [FDA]
p53, a tumor suppressor protein, is activated following cellular insult, including DNA damage and other cellular stresses. The activation of p53 regulates cell fate by inducing DNA repair, cell cycle arrest, apoptosis, or cellular senescence. The activation of p53, therefore, is a good indicator of DNA damage and other cellular stresses. […] The activation of the reporter gene under culture conditions can be detected by fluorescence intensity.
Tox21 Assay Protocol Summary:
The p53RE-bla cells were dispensed at 4,000cells/3ul/well in 1536-well black-clear bottom plates. After the assay plates were incubated at 37 C, 5% CO2 incubator for 5 hours, 23 nL of compounds dissolved in DMSO, positive controls or DMSO only was transferred to the assay plate. Following compound addition, 3 uL of human liver microsomes (XenoTech, Kansas City, KS) at final concentration of 0.5 mg/mL and 1uL of Beta-Nicotinamide adenine dinucleotide 2-phosphate (NADPH) at final concentration of 0.5 mg/mL were transferred to the assay plate. The plates were incubated at 37 C for 16 hours. 1 uL of LiveBLAzer detection mixture was added to each well and the plates were incubated at room temperature in the dark for 2 h.
% is scaled to controls: 0 for no effect and ±100 for the full control effect.

Compound | activation
O=S(=O)(O)c1ccc(N=Nc2c(O)ccc3ccccc23)cc1 | -0.473% (inactive)
CCCCCCC(O)CO (stereo not given) | 0.0838% (inactive)
CO[Si](C)(OC)c1ccccc1 | 0.664% (inactive)
CC(=O)OC(C)c1ccccc1 (stereo not given) | 0.289% (inactive)
NNc1nnc(NN)c2ccccc12 | -4.62% [at 30.3 µM] (inactive)
O=Cc1c(Cl)cccc1Cl | -0.266% (inactive)
CCOC(=O)c1cccnc1 | 1.48% [at 30.3 µM] (inactive)
CC1=CC(=O)CC(C)(C)C1=O | 0.0332% (inactive)
CN1CCC(=C2c3ccccc3C=Cc3ccccc32)CC1 | 7.57% [at 30.3 µM] (inactive)
CCOC(=O)C1=NOC(c2ccccc2)(c2ccccc2)C1 | -2.24% (inactive)
O=C(O)CCN(C1(C(=O)NO)CCCC1)S(=O)(=O)c1ccc(Oc2ccc(F)cc2)cc1 | -0.372% (inactive)
CC(C(=O)O)c1ccc(-c2ccccc2)c(F)c1 (stereo not given) | -2.21% (inactive)
CC(C)C[C@@H]1[C@H](c2ccccc2)OC(=O)N1CCCN1CCCCCC1 | 1.49% [at 30.3 µM] (inactive)
CCCOC(=O)c1ccc(O)cc1 | -1.39% (inactive)
CC(C)SCc1ccco1 | 0.464% [at 30.3 µM] (inactive)
CC(C)OCC1CO1 (stereo not given) | -4.89% (inactive)
Nc1c2c(nc3c1CCC3)CCCC2 | -6.31% [at 30.3 µM] (inactive)
CCOC(=O)CCC(=O)OCC | -3.38% (inactive)
CN(C)c1ccc(CCO)cc1 | 1% (inactive)
C/C(=N\[Si](C)(C)C)O[Si](C)(C)C | -0.629% (inactive)

Compound | activation
CCCCOC(=O)C(C)O (stereo not given) | 0.163% (inactive)
CCCN(CCC)c1c([N+](=O)[O-])cc(C(F)(F)F)c(N)c1[N+](=O)[O-] | -3.11% (inactive)
c1ccc(COCc2ccccc2)cc1 | 2.67% (inactive)
O=C(c1ccc(O)cc1)c1ccc(O)cc1 | -1.72% (inactive)
CN(C)CCCOc1nn(Cc2ccccc2)c2ccccc12 | -1.34% [at 30.3 µM] (inactive)
CC/C=C\CCOC(=O)c1ccccc1O | 0.427% (inactive)
NC(=O)c1cn(Cc2c(F)cccc2F)nn1 | 0.725% [at 30.3 µM] (inactive)
Cc1ccc(C(=O)Oc2ccc(C(O)CNC(C)(C)C)cc2OC(=O)c2ccc(C)cc2)cc1 (stereo not given) | -0.978% [at 30.3 µM] (inactive)
Cc1cc(S(=O)(=O)O)c(N)cc1Cl | -3.29% (inactive)
OCC(CO)(CO)COCC(CO)(CO)CO | -4.67% (inactive)
C=COCC1CCC(CO)CC1 (stereo not given) | 1.14% (inactive)
O=C(CCC1CCN(Cc2ccccc2)CC1)c1ccc2c(c1)NCCCC2 | -6.35% [at 30.3 µM] (inactive)
NC(Cc1ccc(Cl)cc1)C(=O)O (stereo not given) | 1.9% [at 0.249 µM] (inactive)
CCCCCCCCOC(C)=O | 0.546% (inactive)
Nc1cc(C(F)(F)F)ccc1S | -12.5% [at 30.3 µM] (inactive)
COc1cc(CNC(=O)CCCC/C=C/C(C)C)ccc1O | 0.199% (inactive)
C1CCN2C[C@@H]3C[C@@H](CN4CCCC[C@@H]34)[C@H]2C1 | -0.202% [at 30.3 µM] (inactive)
CC(=O)C1C(=O)C=C(C)OC1=O (stereo not given) | 3.72% (inactive)
Cc1cc(O)c(C)c(C)c1O | 0.874% [at 30.3 µM] (inactive)
CN1CCN(c2c(F)cc3c(=O)c(C(=O)O)cn4c3c2SCC4)CC1 | 21.2% [at 30.3 µM] (inactive)
